Screens from PubChem.
This is a sample that favours compounds with a hit; in the whole collection about 2.3% have one here.
CHO-K1 Ca antag: nonselective inhibitor or artifact in parental CHO-K1 cells; ATP-induced calcium, Fluo-8 fluorescence; inhibition, % at 3 µM; 360,000 compounds, 0.6% hits;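 active means inhibition above a per-plate cutoff, the plate's mean sample inhibition plus 3 SD, cut at about 24% in these data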;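 further: 0% = DMSO plus EC80 ATP and 100% = DMSO alone without ATP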
M1 ag: activates human CHRM1 receptor; activation, % at 3 µM; CHO-K1 hM1, Fluo-8 calcium fluorescence, agonist mode; 0% DMSO, 100% acetylcholine EC100; 360,000 compounds, 0.33% hits; P11229; AID 588814;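 active means activation above the run's mean compound activation plus 3 SD, cut at about 16% in these data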;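 further: peak over basal fluorescence ratio within a 140 s kinetic read after compound addition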
Target sequence (P11229 whole entry, looked up): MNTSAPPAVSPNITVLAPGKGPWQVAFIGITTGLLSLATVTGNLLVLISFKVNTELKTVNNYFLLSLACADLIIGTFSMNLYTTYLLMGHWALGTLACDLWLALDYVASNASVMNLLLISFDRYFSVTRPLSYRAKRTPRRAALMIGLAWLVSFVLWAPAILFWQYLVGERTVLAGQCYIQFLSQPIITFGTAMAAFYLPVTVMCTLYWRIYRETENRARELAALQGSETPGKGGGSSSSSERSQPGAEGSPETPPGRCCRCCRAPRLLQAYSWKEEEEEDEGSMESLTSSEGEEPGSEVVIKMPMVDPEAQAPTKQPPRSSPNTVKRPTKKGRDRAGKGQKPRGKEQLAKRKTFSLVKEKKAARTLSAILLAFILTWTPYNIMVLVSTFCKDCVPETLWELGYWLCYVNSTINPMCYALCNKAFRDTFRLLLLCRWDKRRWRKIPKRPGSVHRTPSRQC
M1 PAM parental: nonselective activator or artifact in parental CHO-K1 calcium assay; ATP EC20, Fluo-8 calcium fluorescence; 0% at ATP EC20, 100% at ATP max; activation, % at 3 µM; 360,000 compounds, 0.02% hits; AID 602247;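 active means activation above the run cutoff, the mean activation of all test compounds plus 3 SD, cut at about 40% in these data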;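 further: peak over basal fluorescence ratio in a 140 s read after ATP addition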
CHRM1 antagonist: blocks human M1 muscarinic receptor; inhibition, % at 3 µM; P11229; 360,000 compounds, 1.3% hits; CHO-K1 hM1, Fluo-8 calcium fluorescence, ACh EC80 antagonist;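 active means percent inhibition above its own plate's cutoff, namely the mean of that plate's compound wells plus 3 SD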;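 further: peak over basal fluorescence ratio during 140 s after agonist addition; 0% = ACh EC80 plus DMSO and 100% = DMSO alone without agonist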
CHO-K1 Ca ag: counter-screen for M1 agonists: effect in parental CHO-K1 cells | Fluo-8 calcium fluorescence; scaled to maximal ATP response, vehicle zero | activation, % at 3 µM | 360,000 compounds, 0.48% hits; in the data active means activation above about 15%;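 further: untransfected CHO-K1 host cells lacking M1 receptor as counterscreen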
M1 PAM: human CHRM1 positive allosteric modulation. P11229. CHO-K1 hM1, Fluo-8 calcium fluorescence, ACh EC20; 0% = ACh EC20, 100% = maximal ACh. activation, % at 3 µM. 360,000 compounds, 0.088% hits. AID 588819; in the data active means activation above about 19%, passing the limit was not always enough
Starred values were filed as active, the others as inactive.

SMILES	CHO-K1 Ca antag	M1 ag	M1 PAM parental	CHRM1 antagonist	CHO-K1 Ca ag	M1 PAM
Clc1ccccc1OCCN1CCC(Cc2ccccc2)CC1	-18.1	-3.2	23.9	30.4*	3.9	-14.4
COc1ccc(NC(=O)CCN2CCN(S(=O)(=O)c3cc(Cl)ccc3OC)CC2)cc1	-25.8	5.9	62.2*	-7.1	3.7	-9.7
CC(=O)c1ccccc1Oc1cc(NN2CCCCC2)c([N+](=O)[O-])cc1[N+](=O)[O-]	-8.6	-11.1	12.2	36.3*	-0.3	-34.7
COc1cccc(/C(C)=N/NC(=O)Cc2c(C)[nH][nH]c2=O)c1	-0.6	-6.4	10.7	-2.7	0.6	12.9
CC(NC(=O)c1ccc(Cl)cc1Cl)C(c1ccccc1)N1CCOCC1 (stereo not drawn)	8.6	-12.6	16.4	-10.9	1.3	11.0
CC(NC1CCN(Cc2ccccc2)CC1)c1ccc(F)cc1 (stereo not drawn)	-4.5	-10.5	4.7	34.4*	0.6	-20.4
O=C(CC[C@H]1O[C@@H](n2cnc3c(NC(=O)c4ccccc4)ncnc32)[C@H](O)[C@@H]1O)NCC(F)(F)F	9.9	-5.2	10.1	-0.9	0.7	2.9
COc1cc(/C=C2/SC(=S)N(CC3CCCO3)C2=O)ccc1O (stereo not drawn)	15.1	14.2	4.6	18.6	18.0*	-5.3
CN1CCn2cnc(C(=O)NCc3ccccc3)c2C1=O	11.3	-0.6	-9.3	24.2	4.6	-20.9
O=C(CN1CCN(CC(=O)Nc2ccc3c(c2)OC2(CCCCC2)O3)CC1)Nc1cccc(F)c1	-7.8	-0.6	-8.3	-5.1	0.6	8.3
Clc1ccc(C2=C3CCCCn4c(-c5ccccc5)c[n+](c43)C2)cc1	-7.0	-4.4	12.3	-5.0	0.2	-3.2
Cc1ncc(C[n+]2csc(CCOC(=O)C34CC5CC(CC(C5)C3)C4)c2C)c(N)n1	2.6	-15.4	-3.9	8.6	0.2	-17.6
COc1ccc(CN2CCN(C(=O)c3cc(-c4cccnc4)nc4ccc(Cl)cc34)CC2)c(OC)c1OC	13.1	-3.3	-19.2	58.2*	6.4	-21.7
CC1CCC(C(C)C)C(OCC(O)C[N+]2(C)CCCCC2)C1 (stereo not drawn)	-0.3	-5.5	-6.2	75.6*	0.2	-23.3
COc1ccc(C2C3=C(COC3=O)Oc3cc4c(cc32)OCO4)cc1OC (stereo not drawn)	-14.2	-1.2	7.6	-25.4	0.1	28.5*
CCN(CC)CC(=O)N1N=C(c2cccs2)CC1c1ccco1 (stereo not drawn)	-0.2	-5.2	-6.2	50.9*	-0.2	-20.8
Cn1c(N)c(C(=O)COC(=O)c2ccccc2C(=O)c2ccc(Cl)cc2)c(=O)n(C)c1=O	-11.7	-2.3	10.0	-9.4	0.8	0.7
O=C(Nc1nccs1)c1cncc(Br)c1	-11.2	-4.0	8.7	3.6	1.7	-0.7
CC(C)N1CCC(=O)NC1=O	-7.4	-2.3	12.2	-8.5	-0.6	8.3
Cc1nnc2ccc(Oc3ccc(-c4ccccc4)cc3)nn12	39.9*	-2.7	-8.1	34.3*	10.4	-11.7
CC(C)(C)OC(=O)NCCCCCNC(=O)c1nc[nH]c1C(=O)NCCCCCNC(=O)OC(C)(C)C	17.5	-0.7	-21.8	43.9*	10.8	-22.8
O=C(COc1ccc2ccc(=O)oc2c1)Nc1cccc(S(=O)(=O)N2CCCCC2)c1	9.2	-1.2	-13.9	26.3	16.8*	-13.3
CCOc1ccc(NC(=O)c2ccc(NC(=O)c3ccccc3Br)cc2)cc1	30.3*	-2.6	-15.8	19.2	7.0	-5.7
CCOc1cc(S(=O)(=O)NCc2cccs2)ccc1Cl	11.3	-4.0	-1.1	-4.1	0.5	-11.9
Cc1ccc(C(=O)COC(=O)C2CC3CCCC(C2)C3=O)cc1[N+](=O)[O-] (stereo not drawn)	8.1	-5.8	11.5	6.9	0.5	2.2
S=C(Nc1ccc(Cl)cc1)N(CCCN1CCOCC1)Cc1cccs1	-20.7	-8.7	6.6	45.5*	1.7	-25.1
CCN1CCN(CCCNC(=O)CN2C(=O)c3cccnc3Oc3ccc(Cl)cc32)CC1	-15.3	-8.6	10.9	-3.4	0.6	6.9
